Assay results published in the supplement of paper PMC10105736.

Assays:
Assay in all cases: MAPPIT interaction score (arbitrary units); higher = stronger binary interaction signal, active = hit call of the paper;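 active = MAPPIT score above the 99th percentile of random reference set scores in the same batch; inactive = at or below it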
[1] = biological target: Mzt1; settings: MAPPIT configuration: N-N; pair source set: RRS
[2] = biological target: MagR; settings: MAPPIT configuration: N-N; pair source set: Lit-BS-16
[3] = biological target: Polr1B; settings: MAPPIT configuration: N-N; pair source set: DPIM
[4] = biological target: pav; settings: MAPPIT configuration: N-N; pair source set: DPIM
[5] = biological target: MED15; settings: MAPPIT configuration: N-N; pair source set: Finley_Y2H
[6] = biological target: MYPT-75D; settings: pair source set: Lit-BM-16
[7] = biological target: Mbs; settings: MAPPIT configuration: N-N; pair source set: Lit-BM-16
[8] = biological target: Nop17l; settings: MAPPIT configuration: N-N; pair source set: Lit-BM-16
[9] = biological target: Tm1; settings: MAPPIT configuration: N-C; pair source set: Lit-BM-16
[10] = biological target: Zasp66; settings: pair source set: Lit-BM-16
[11] = biological target: elm; settings: MAPPIT configuration: N-N; pair source set: Lit-BS-16
[12] = biological target: Mpcp2; settings: MAPPIT configuration: N-N; pair source set: Lit-BS-16
[13] = biological target: mod(mdg4); settings: MAPPIT configuration: N-N; pair source set: Lit-BS-16

Measured: MAPPIT interaction score
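Also: HEK293T cells with Epo stimulation, STAT-responsive firefly luciferase reporter, fold induction versus unstimulated cells divided by the larger fold induction of two negative controls lacking either bait or prey.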

B1: Ror (protein)
chain: MNKYSAFIVCISLVLLFTKKDVGSHNVDSRIYGFQQSSGICHIYNGTICRDVLSNAHVFVSPNLTMNDLEERLKAAYGVIKESKDMNANCRMYALPSLCFSSMPICRTPERTNLLYFANVATNAKQLKNVSIRRKRTKSKDIKNISIFKKKSTIYEDVFSTDISSKYPPTRESENLKRICREECELLENELCQKEYAIAKRHPVIGMVGVEDCQKLPQHKDCLSLGITIEVDKTENCYWEDGSTYRGVANVSASGKPCLRWSWLMKEISDFPELIGQNYCRNPGSVENSPWCFVDSSRERIIELCDIPKCADKIWIAIVGTTAAIILIFIIIFAIILFKRRTIMHYGMRNIHNINTPSADKNIYGNSQLNNAQDAGRGNLGNLSDHVALNSKLIERNTLLRINHFTLQDVEFLEELGEGAFGKVYKGQLLQPNKTTITVAIKALKENASVKTQQDFKREIELISDLKHQNIVCILGVVLNKEPYCMLFEYMANGDLHEFLISNSPTEGKSLSQLEFLQIALQISEGMQYLSAHHYVHRDLAARNCLVNEGLVVKISDFGLSRDIYSSDYYRVQSKSLLPVRWMPSESILYGKFTTESDVWSFGVVLWEIYSYGMQPYYGFSNQEVINLIRSRQLLSAPENCPTAVYSLMIECWHEQSVKRPTFTDISNRLKTWHEGHFKASNPEM
inactive: [1] -0.491

B2: Hakai (protein)
chain: MDTEEVKRGRGRGRGTRARGRGRGRGRGRGKKIDDSSIADAAALAASSCAALEDSPGRLDASEDSVMQELDKDGELETPGALEEPLPHGALGAVAASGNMTPATQQPQVLQQVPPPVMSQTTISLSLARAVDMEADISQLEAPTFTTLSRGPPEPMLRLKWNHKVSLIGEKVLNPMIHCCDQCDKPILVYGRMIPCKHVFCLKCARAEPIKSCPRCTDKVLRVEQSGLGTVFMCTHGGSRYGSSGCRRTYLSQRDLQAHINHRHVAPQPPPLQPQPQLSAMAEQPKMTDLGGVGLGLELHKQRKLSESSVPISVSASIASRPVLSRLPLTGGVGNIGSIGSIPPPGSAAAAQNAIHGGHSTLTLANLTRINNANAQECHQGKASLHHTLKKGTPHQSESVADASYYSSVLASFGSAAGNPGSGPPGGGATAAAQPANPSGSHSAVGPGALIGGSTDAPTGGSSGNWQQSQYYR
inactive: [2] 2.01 | [3] 0.0868 | [4] 0.0448

B3: grp (protein)
chain: MAATLTEAGTGPAATREFVEGWTLAQTLGEGAYGEVKLLINRQTGEAVAMKMVDLKKHPDAANSVRKEVCIQKMLQDKHILRFFGKRSQGSVEYIFLEYAAGGELFDRIEPDVGMPQHEAQRYFTQLLSGLNYLHQRGIAHRDLKPENLLLDEHDNVKISDFGMATMFRCKGKERLLDKRCGTLPYVAPEVLQKAYHAQPADLWSCGVILVTMLAGELPWDQPSTNCTEFTNWRDNDHWQLQTPWSKLDTLAISLLRKLLATSPGTRLTLEKTLDHKWCNMQFADNERSYDLVDSAAALEICSPKAKRQRLQSSAHLSNGLDDSISRNYCSQPMPTMRSDDDFNVRLGSGRSKEDGGDRQTLAQEARLSYSFSQPALLDDLLLATQMNQTQNASQNYFQRLVRRMTRFFVTTRWDDTIKRLVGTIERLGGYTCKFGDDGVVTVSTVDRNKLRLVFKAHIIEMDGKILVDCRLSKGCGLEFKRRFIKIKNALEDIVLKGPTTWPIAIATNSVP
inactive: [5] 2.02

B4: flw (protein)
chain: MGDFDLNVDSLIQRLLEMRSCRTGKQVQMTEAEVRGLCLKSREIFLQQPILLELEAPLIICGDIHGQYTDLLRLFEYGGFPPAANYLFLGDYVDRGKQSLETICLLLAYKIKYPENFFLLRGNHECASINRIYGFYDECKRRYNVKLWKTFTDCFNCLPVAAIIDEKIFCCHGGLSPDLQGMEQIRRLMRPTDVPDTGLLCDLLWSDPDKDVQGWGENDRGVSFTFGVDVVSKFLNRHELDLICRAHQVVEDGYEFFARRQLVTLFSAPNYCGEFDNAGGMMTVDDTLMCSFQILKPSEKKAKYLYSGMNSSRPTTPQRSAPMLATNKKK
inactive: [6]; MAPPIT configuration: N-C 0.517 | [6]; MAPPIT configuration: N-N -0.255 | [7] -0.0767 | [8] -0.464 | [9] 1.19 | [10]; MAPPIT configuration: N-C 0.478 | [10]; MAPPIT configuration: N-N 0.558 | [11] -0.48

B5: 4E-T (protein)
chain: MDTSKISARYSKVDLLALRYEGKSRQRPQCSTRLELQTLGFWKINLNTAALTVSSAYSNQNKNRLSPEADNSSLICSNSSSISSRRAMRNRERANNYYQRFVPTDSLLISGEDKDKDALSHGQPYKLNIIDHRSISSSHLMPAFAKRRFVISKGSNSEESNEGINTCASKGKAASSPSRKGSELDTAETCLNFVQPDHDQCMSSSPTFSTSRQERRIGSGRLLPRSDNWDYKNEKTVEASIENEKETSPNGSGSTSSLNQHNQSQHRSRTFSGRLVERVPEVTDRRFQYDSKKSFDRQGINNRRISGKEPFSTQSRSKRGNSYLIHEEPEWFSAGPKSQLETIDLHGFEDLEKNEERSVTEDKNNQIQQLDKNLDAQASKDEASMRNSNDSLNFREVIPSDEKKHTDENVVTSIQNSTDLGHPNKNKPIQMQPSQNPESEFNFDAFLNMHPLDNSVLSNDETGKSDSKGTSRFSRWFRQKEAANNNEFPGFRESHAQEKRGIPSVKDLEAQMIKVDMRTDLINPIAGSLCQTVQMEKPIARDTEAFKKLLQQLGSQARQHHPCNDDCRTINLSNIANHVHLESKLHQKINDGHLQQPELSVNVPTMPTSSHVFLQKRLEIQHLIQRLHCGDVSHDFLEKELDNPSTPAATKDVIATVLNEYSHSKRNPVVTGDPNIFTQQSFLQPQSVHQHYSQELHSQNTANHTINQLISHGNSPTPLAFTPTSVLRKMTADKDTQSPSTYCQNPQYHVHQQNAKQVGTRENVLEPQLTATMAVQPRMILGGGNFAIGQNNQHLSPNMSQSRNQQVLKWTSGNMQMVHGKTFGRPILKGGLNSMPHSNSALPFTAHKIEMQPIHQPHLQQQQHRFKAVQSVESNLNTESVHQNITSPVGWHQLYMQHQQQHHHTRQQLSQRVIYGEMHRQSNPQMSPPVPGFSDSSDSGNVIKANSLTSPSYQRDERISSPTNQLAQWFSPELLAKASAGKLPLLNVNQALSLEEFERSIQHSSGVVHN
inactive: [12] 0.135 | [13] -0.246
